Assay outcomes as filed in PubChem.
This is a sample that favours compounds with a hit; in the whole collection about 3.2% have one here.
Tau fluor counter: counter-screen for tau fibril formation inhibitors; Potency, µM (top dose mostly 57.7 µM), for inactives: at the top dose activity change, negative = decrease; tau K18 P301L Alexa594 fluorescence, heparin fibrillization; actives 0.93% (n = 280,000); AID 1463; further: nearly all actives have a fitted effect of over 55% in size
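Human K18 P301L tau (15 uM unlabeled plus 0.24 uM Alexa 594-labeled, final) in 100 mM sodium acetate pH 7 was mixed with compound and 20 uM heparin and incubated 6 hr at 37 C.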
GoLoco inh red: blocks human Gai1 binding to RGS12 GoLoco peptide, red readout; P63096; Gai1:RGS12 GoLoco peptide FP, rhodamine, 10 min; Potency, µM (series often up to 61.6 µM), for the others: top-dose activity, negative = inhibition, hits mostly inhibitors; actives 0.44% (n = 230,000); active means well fitted inhibition curve with a large enough effect, not every such curve was filed as active; inactive means no such curve, though single readings can be large or run the other way; further: nearly all actives have a fitted effect of over 30% in size
TRb-SRC2 inh: inhibitors of human thyroid hormone receptor beta-SRC2 interaction; Potency, µM (highest dose often 106 µM), for the others: at the highest dose activity change, negative = inhibition, actives largely listed as inhibitors; actives 0.065% (n = 280,000); TRbeta-SRC2 peptide binding, fluorescence polarization; receptor liganded with 1 µM T3; P10828;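 further: plate controls were bound peptide for no effect and peptide without receptor for full effect; nearly all actives have a fitted effect of over 50% in size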
Target sequence (P10828 whole entry, looked up): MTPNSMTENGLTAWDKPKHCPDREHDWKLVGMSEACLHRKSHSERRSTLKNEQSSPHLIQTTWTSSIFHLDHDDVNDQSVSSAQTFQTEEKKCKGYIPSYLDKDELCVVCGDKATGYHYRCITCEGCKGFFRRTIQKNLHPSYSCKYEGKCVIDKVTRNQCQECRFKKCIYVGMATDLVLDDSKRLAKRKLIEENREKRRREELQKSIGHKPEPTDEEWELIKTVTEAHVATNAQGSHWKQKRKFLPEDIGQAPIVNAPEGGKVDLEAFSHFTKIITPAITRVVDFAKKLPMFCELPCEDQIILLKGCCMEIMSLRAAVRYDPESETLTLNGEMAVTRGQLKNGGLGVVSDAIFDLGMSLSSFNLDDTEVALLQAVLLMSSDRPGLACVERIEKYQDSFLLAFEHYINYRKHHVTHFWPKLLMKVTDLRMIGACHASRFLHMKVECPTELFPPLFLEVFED
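Polarization signal, normalized between peptide-alone and full complex controls, measured compound effects on T3-liganded human TRb LBD (0.6 uM) binding 20 nM Texas Red SRC2 peptide after 5 hr.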
TR SRC2 fluor cs: alters Texas Red total fluorescence, flagging assay interference. TRb/SRC2 Texas Red total fluorescence interference. Potency, µM (doses to about 106 µM), for inactives: top-dose fluorescence change, negative = quenching. actives 0.29% (n = 280,000); active means well fitted curve in either direction with a large enough effect; inconclusive means small, poorly fitted or top-dose-only effect
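Human TRb ligand-binding domain at 0.6 uM with 20 nM Texas Red SRC2 peptide in Tris buffer containing 1 uM T3 and 5% DMSO, incubated with compound 5 h at ambient temperature. Total fluorescence (555/632 nm) calculated as parallel + 2 × perpendicular.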
Tau FP inhib: inhibitors of human tau fibril formation. K18 P301L tau heparin fibrillization, Alexa594 FP, 6 h. AID 1468. Potency, µM (titrated, usually from 57.7 µM), for inactives: at the top dose activity, negative = inhibition, hits mostly inhibitors. P10636. actives 0.39% (n = 280,000); further: nearly all actives have a fitted effect of over 55% in size
Target sequence (P10636 561-689 P618L limits assumed): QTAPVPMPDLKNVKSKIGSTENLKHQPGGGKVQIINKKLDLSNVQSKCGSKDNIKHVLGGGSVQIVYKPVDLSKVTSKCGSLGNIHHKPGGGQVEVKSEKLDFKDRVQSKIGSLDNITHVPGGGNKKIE
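Recombinant K18 P301L […], labeled with Alexa 594 at 0.24 uM over 15 uM unlabeled; heparin inducer 20 uM final; 37 C, 6 hr; FP endpoint.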
Tau ThT inhib: inhibitors of human tau fibril formation, thioflavin T binding. P10636. recombinant tau K18 P301L, heparin-induced fibrillization, ThT fluorescence. Potency, µM (series often up to 57.4 µM), without a hit: at the highest dose activity, negative = inhibition, usual class: inhibitors. actives 2.1% (n = 270,000); further: nearly all actives have a fitted effect of over 55% in size
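Fibril formation assay: tau K18 P301L at 15 uM with trace Alexa 594 label, heparin inducer 20 uM, pH 7 sodium acetate buffer, 37 C for 6 hr; endpoint ThT signal.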
* marks the source's active call; other numbers are inactive results; ? = inconclusive; nt = no result given; [ ] = remark or other dose. Unless noted, the call rests on the fitted dose curve; in most records, active means well fitted curve in the direction sought with a large enough effect; inconclusive means small, poorly fitted or top-dose-only effect, or another doubt; inactive means no such curve, though single readings can be large; an effect the other way counts as inactive or inconclusive. Unless noted, on the % scale 0 is the no-effect control and ±100 the full control effect; potency means the concentration at half of the fitted maximal effect.

SMILES	Tau fluor counter	GoLoco inh red	TRb-SRC2 inh	TR SRC2 fluor cs	Tau FP inhib	Tau ThT inhib
CCOC(=O)N1CCc2c(sc3c2C(=O)NC(c2cc(OC)c(OC)c(OC)c2)N3)C1 (configuration not stated)	-25%	nt	1%	-4%	-7%	16µM*
COc1cc(/C=C(\C#N)c2nc3ccccc3s2)cc([N+](=O)[O-])c1O	16µM*[quencher]	65%	18%	25µM*[quencher]	-3%	1.4µM*
CC(=O)Nc1ccc(-c2csc(Nc3ccccn3)n2)cc1	?	8%	4%	-3%	15%	nt
CC(=O)Nc1ccc2cc3ccc(NC(C)=O)cc3nc2c1	?	3%	-4%	-11%	0%	7.9µM*
CC(N)(C(=O)O)c1ccc(S(=O)(=O)O)cc1 (configuration not stated)	0%	7%	0%	-1%	0%	-2%
CCCCCSc1nc2sc3c(c2c(=O)n1-c1ccc(OC)cc1)CCN(C(C)=O)C3	-19%	nt	?	22µM*[quencher]	-8%	?
Nc1nc2ccc([N+](=O)[O-])cc2[nH]1	-7%	-6%	3%	-12%	-2%	-6%
CCc1ccc(Nc2cc(C)nc3nc(Cc4ccc(Cl)cc4)nn23)cc1	14%	nt	2%	-3%	-1%	-1%
COc1ccc(CNC(=O)Cn2c(=O)nc(-c3ccccc3)c3ccccc32)cc1OC	2%	nt	-3%	-1%	-6%	-4%
CC1(C)C(=O)C=C[C@]2(C)C1CC(=O)[C@]1(C)C2CC[C@@]2(C)C(c3ccoc3)OC(=O)C3O[C@@]321 (some centres not stated)	-25%	-3%	-3%	2%	-6%	?
CN(C)CCNC(=O)CN1N=C(c2ccccc2)CCC1=O	2%	nt	0%	-1%	-3%	5%
Cc1nc2nc[nH]n2c(=O)c1CCC(=O)Nc1ccc(F)cc1	-2%	nt	1%	-1%	1%	4%
COC(=O)C1=NOC2(C=C(Br)C(OC)=C(Br)C2=O)C1 (configuration not stated)	-23%[11.6 µM]	nt	6%[11.2 µM]	-1%[11.2 µM]	?	4µM*
Cc1[nH]n(-c2ccccc2)c(=O)c1/C=C1/C=c2ccccc2=N1	-21%	-2%	-2%	0%	14%	2.2µM*
CCC(/C=C/C(C)C1CCC2C3CC=C4CC(O)CC[C@@]4(C)C3CC[C@@]12C)C(C)C (some centres not stated)	-3%	5%	-6%	-3%	0%	-5%
CC(C)C1Nc2ccc(C(=O)O)cc2C2C=CCC21 (configuration not stated)	10%	4%	0%	-1%	8%	9%
O=C(Nc1nccs1)C1CC=CC2CCN(Cc3ccc(Cl)c(Cl)c3)C(=O)C21 (configuration not stated)	nt	nt	1%	-1%	nt	nt
Cc1ccccc1C1=CCN(c2ncc(NC(=O)c3ccc(Cl)cc3)cc2C(=O)O)CC1	-28%	nt	11%	-4%	?	14µM*
Cc1cc(N2CCOCC2)ccc1/C=C\[N+](=O)[O-]	?	20%	-4%	-2%	13%	11µM*
COc1ccc(C(=O)/C=C/c2ccccc2)c(O)c1	1%	1%	0%	-2%	14%	?
Cc1ccc2nc(-c3c[nH]c4ccccc34)c(Nc3ccc(F)cc3)n2c1	5µM*[quencher]	nt	-8%	1%	?	-11%
CC(=O)Nc1ccc(NS(=O)(=O)c2ccc3[nH]c4c(c3c2)CCCCC4)cc1	16µM*[quencher]	nt	3%	-1%	-6%	?
Cc1sc(NC(=O)c2sc3nc4c(C)cccc4cc3c2N)c(C#N)c1C	?	116%	-5%	-5%	-8%	16µM*
Oc1cccc(C=NCc2ccccc2)c1O	?	66%	?	-4%	?	7.9µM*
CC(=O)c1ccc(N2CCN(S(=O)(=O)c3ccc4[nH]c5c(c4c3)CCCCC5)CC2)cc1	?	nt	6%	-1%	-7%	-13%
SMILES	Tau fluor counter	GoLoco inh red	TRb-SRC2 inh	TR SRC2 fluor cs	Tau FP inhib	Tau ThT inhib
O=C1C2=C(Nc3ccccc3SC2c2ccco2)c2ccccc21 (configuration not stated)	16µM*[quencher]	25%	3%	-3%	?	13µM*
COc1ccc(OC)c(Nc2nc(-c3sc(C)nc3C)cs2)c1	?	3%	-2%	-7%	?	14µM*
COC(=O)C1(C)C=C2C(=C(c3ccccc3)C(=O)C2C)CN1 (configuration not stated)	-4%	2%	4%	-2%	-2%	-10%
COC(=O)c1ccc(Nc2nc(-c3ccccc3Cl)nc3ccccc23)cc1	?	nt	11%	-4%	13µM*	11%
CC1CCC2C(C)C3C(CC4[C@@H]5CC=C6C[C@@H](O)CC[C@]6(C)C5CC[C@]34C)N2C1 (some centres not stated)	nt	nt	-2%	1%	nt	nt
CN(C(=O)c1c[nH]c2ccc(S(=O)(=O)Nc3cccc(C(F)(F)F)c3)cc2c1=O)C1CCCCC1	-28%	nt	-3%	-3%	2%	-7%
Cc1ccc(C(=O)Nc2ccccc2C(=O)O)cc1S(=O)(=O)N1CCCCCC1	-5%	nt	2%	9%	5%	-5%
COc1ccc(C(c2c(O)ccc3ccccc23)N2CCOCC2)c(OC)c1 (configuration not stated)	-26%	5%	-1%	0%	-1%	11µM*
CC(C)N1CC=C2C(C#N)=C(N)C(C#N)(C#N)C(c3ccccc3)C2C1 (configuration not stated)	-18%	-12%	-10%	5%	?	?
